This passage reports Potency results from PubChem BioAssay (NCATS).

A short description of assay [1]: Quantitative High-Throughput drug screen in 47 multiple myeloma cell lines against the NCATS MIPE library collection: Karpas620_DSMZ cell viability assay (AID 1918959). Also: nearly all actives have a fitted effect of over 30% in size. The method in brief:
(§1)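 CellTiter-Glo luminescence (ATP) after 48 h compound exposure, 37C/5% CO2; 500 cells/well; MIPE 4.0 approved/investigational drugs pinned in; DMSO = 100%, media only = 0% viability.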

A short description of assay [2]: Quantitative High-Throughput drug screen in 47 multiple myeloma cell lines against the NCATS MIPE library collection: KMM1_JCRB cell viability assay (AID 1918960). Also: nearly all actives have a fitted effect of over 30% in size. The method in brief:
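Here, 48 h treatment with MIPE 4.0 agents at 37 °C preceded an ATP luminescence read. Plating density was 500 cells per well.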

The nature of assay [3]: Quantitative High-Throughput drug screen in 47 multiple myeloma cell lines against the NCATS MIPE library collection: Karpas417_ECACC cell viability assay (AID 1918961). As to conditions: Karpas417 myeloma viability, CellTiter-Glo ATP luminescence, 48 h; viability (% of DMSO): at 45.8 µM (top of the series). In a few lines:
(§2)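 Myeloma cells (500 per well) were exposed to MIPE 4.0 compounds by pin transfer and incubated 48 hours at 37C, 5% CO2. Viability was read as ATP by CellTiter-Glo luminescence, normalised to DMSO (100%) and media-only (0%) wells.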

Assay [4] in a line: Quantitative High-Throughput drug screen in 47 multiple myeloma cell lines against the NCATS MIPE library collection: KHM11_PLB cell viability assay (AID 1918962). Also: nearly all actives have a fitted effect of over 35% in size. The method in brief:
as §1

Assay [5] can be described thus: Quantitative High-Throughput drug screen in 47 multiple myeloma cell lines against the NCATS MIPE library collection: JIM3_ECACC cell viability assay (AID 1918963; also: nearly all actives have a fitted effect of over 35% in size). In a few lines:
as §1

A short description of assay [6]: Quantitative High-Throughput drug screen in 47 multiple myeloma cell lines against the NCATS MIPE library collection: JIM1_ECACC cell viability assay (AID 1918964). In a few lines:
(§3)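 Primary qHTS used for cherry-picking: cells at 500/well, library compounds for 48 h (37C, 5% CO2), luminescent ATP assay.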

A short description of assay [7]: Quantitative High-Throughput drug screen in 47 multiple myeloma cell lines against the NCATS MIPE library collection: INA6_PLB cell viability assay (AID 1918965; also: nearly all actives have a fitted effect of over 55% in size). The method in brief:
as §2

A short description of assay [8]: Quantitative High-Throughput drug screen in 47 multiple myeloma cell lines against the NCATS MIPE library collection: JJN3_DSMZ cell viability assay (AID 1918966; also: nearly all actives have a fitted effect of over 50% in size). The method in brief: as §3
Assay [9] can be described thus: Quantitative High-Throughput drug screen in 47 multiple myeloma cell lines against the NCATS MIPE library collection: H1112_PLB cell viability assay (AID 1918967; also: nearly all actives have a fitted effect of over 30% in size). In a few lines:
as §3

The nature of assay [10]: Quantitative High-Throughput drug screen in 47 multiple myeloma cell lines against the NCATS MIPE library collection: KMS12BM_JCRB cell viability assay (AID 1918971). Also: nearly all actives have a fitted effect of over 35% in size. The method in brief: (§4)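 Inhibition of cell viability is measured here. Each line was plated at 500 cells per well, treated with MIPE 4.0 drugs, kept 48 hours at 37C, then assayed for ATP content by CellTiter-Glo luminescence.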

The nature of assay [11]: Quantitative High-Throughput drug screen in 47 multiple myeloma cell lines against the NCATS MIPE library collection: KMS12PE_JCRB cell viability assay (AID 1918972). Also: nearly all actives have a fitted effect of over 30% in size. The method in brief:
as §2

A short description of assay [12]: Quantitative High-Throughput drug screen in 47 multiple myeloma cell lines against the NCATS MIPE library collection: KMS20_JCRB cell viability assay (AID 1918973). Also: nearly all actives have a fitted effect of over 45% in size. In a few lines:
as §3

The nature of assay [13]: Quantitative High-Throughput drug screen in 47 multiple myeloma cell lines against the NCATS MIPE library collection: KMS21BM_JCRB cell viability assay (AID 1918974). As to conditions: ATP luminescence, 48 h; viability: at 45.8 µM (top of the series). The method in brief:
as §3

The nature of assay [14]: Quantitative High-Throughput drug screen in 47 multiple myeloma cell lines against the NCATS MIPE library collection: KMS26_JCRB cell viability assay (AID 1918975). Also: nearly all actives have a fitted effect of over 45% in size. In a few lines:
as §4

The nature of assay [15]: Quantitative High-Throughput drug screen in 47 multiple myeloma cell lines against the NCATS MIPE library collection: MMM1_PLB cell viability assay (AID 1918976). Also: nearly all actives have a fitted effect of over 35% in size. The method in brief: (§5)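 Myeloma cells (500/well) treated with MIPE 4.0 compounds for 48 h at 37 °C, 5% CO2. Viability read as ATP via CellTiter-Glo luminescence after 5 min at RT; DMSO-only wells = 100%, media-only = 0% viability.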

Assay [16] is described as follows: Quantitative High-Throughput drug screen in 47 multiple myeloma cell lines against the NCATS MIPE library collection: MOLP8_DSMZ cell viability assay (AID 1918977). Also: nearly all actives have a fitted effect of over 45% in size. The method in brief: as §5
The nature of assay [17]: Quantitative High-Throughput drug screen in 47 multiple myeloma cell lines against the NCATS MIPE library collection: NCIH929_DSMZ cell viability assay (AID 1918978). Also: nearly all actives have a fitted effect of over 35% in size. The method in brief:
as §5

Assay [18] is described as follows: Quantitative High-Throughput drug screen in 47 multiple myeloma cell lines against the NCATS MIPE library collection: OCIMY1_PLB cell viability assay (AID 1918979). Also: nearly all actives have a fitted effect of over 35% in size. The method in brief:
as §5

The nature of assay [19]: Quantitative High-Throughput drug screen in 47 multiple myeloma cell lines against the NCATS MIPE library collection: KMS27_JCRB cell viability assay (AID 1918970). Also: nearly all actives have a fitted effect of over 30% in size. As to conditions: KMS27 myeloma cells, CellTiter-Glo ATP viability, 48 h; viability (% of DMSO): at 45.8 µM (top of the series). The method in brief: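 Each line is seeded at 500 cells per well and treated with library compounds for 48 hours under 37 °C, 5% CO2. CellTiter-Glo is then added for 5 min at room temperature before median relative luminescence is recorded.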
(In general: In ATP-based viability assays light output follows the ATP content of the culture.)

Assay [20] is described as follows: Quantitative High-Throughput drug screen in 47 multiple myeloma cell lines against the NCATS MIPE library collection: Karpas25_ECACC cell viability assay (AID 1918968; also: nearly all actives have a fitted effect of over 35% in size). In a few lines:
as §3

Molecules are shown by their SMILES. Records with an inconclusive call do not appear. Active and inactive are the calls of the source. Calls follow the shape of the dose curve; as a rule, active = well fitted curve in the direction sought with a large enough effect; inconclusive = small, poorly fitted or top-dose-only effect, or another doubt; inactive = no such curve, though single readings can be large; an effect the other way counts as inactive or inconclusive.
Potency is read from the fitted curve at half-maximal effect.

As to `Oc1ccc(-c2ccc(-c3cc(Nc4cccc(CNC5CC5)c4)n[nH]3)cc2)c(O)c1`, the Potency was 1180 nM (active) in assay [1]; 743 nM (active) in [2]; 833 nM (active) in [3]; 743 nM (active) in assay [4]; 1870 nM (active) in assay [5]; 264 nM (active) in assay [6]. The Potency in assay [7] is 662 nM (active); in assay [8], 1320 nM (active); in assay [9] it was 1480 nM (active); in assay [10] it was 2640 nM (active); in assay [11], 1050 nM (active); in assay [12] it was 1320 nM (active). Further, the Potency in [13] is 590 nM (active); in [14] it was 3320 nM (active); in [15] it was 2350 nM (active); in [16], 2090 nM (active); in assay [17], 1180 nM (active); in [18] it was 9350 nM (active).

Regarding `CN(C)c1ccc(C(=O)NCCCCCCC(=O)NO)cc1`, the Potency was 743 nM (active) in assay [1]; 105 nM (active) in [2]; 132 nM (active) in assay [3]; 1660 nM (active) in assay [4]; 2960 nM (active) in assay [5]; 93.5 nM (active) in [6]. For the same molecule, the Potency in [7] is 166 nM (active); in [9], 1870 nM (active); in [19], 66.2 nM (active); in assay [11] it was 93.5 nM (active); in assay [13], 41.8 nM (active); in [14], 2960 nM (active). Moreover, the Potency in assay [16] is 743 nM (active); in assay [17] it was 833 nM (active); in assay [18], 1870 nM (active).

Regarding `COc1cc(C=CC(=O)CC(=O)C=Cc2ccc(O)c(OC)c2)ccc1O`, the Potency in assay [1] is 3400 nM (active); in [2], 4810 nM (active); in [3], 4810 nM (active); in [4], 6050 nM (active); in assay [5], 4810 nM (active); in assay [6], 3400 nM (active). For the same molecule, the Potency in assay [7] was 1520 nM (active); in assay [8] it was 13600 nM (active); in assay [9] it was 6790 nM (active); in assay [20], 960 nM (active); in assay [19], 3030 nM (active); in [10], 19100 nM (active). The Potency in assay [11] is 7620 nM (active); in assay [12] it was 6050 nM (active); in assay [14] it was 48100 nM (active); in assay [15] it was 38200 nM (active); in assay [16] it was 9590 nM (active); in assay [17], 3400 nM (active). Further, in [18], the Potency was 21500 nM (active).

Take `CC(=O)NCC(=O)N1[C@H]2CC[C@H]1c1cc(Nc3ncc(C(F)(F)F)c(NC4CCC4)n3)ccc12`: the Potency is 1320 nM (active) in [1]; 3720 nM (active) in [2]; 118 nM (active) in assay [3]; 526 nM (active) in assay [4]; 1180 nM (active) in assay [5]; 332 nM (active) in [6]. For the same molecule, the Potency in assay [7] was 935 nM (active); in assay [8] it was 2640 nM (active); in [9], 16600 nM (active); in [19], 166 nM (active); in assay [10] it was 9350 nM (active); in assay [11], 105 nM (active). The Potency in assay [12] is 1320 nM (active); in [14], 5260 nM (active); in assay [15] it was 1660 nM (active); in assay [16] it was 2640 nM (active); in assay [17], 935 nM (active).

In the case of `CC(C)(O)Cn1c(NC(=O)c2ccc(-c3cn[nH]c3)s2)nc2cc(CN3CCOCC3)ccc21`, the Potency in assay [1] is 662 nM (active); in assay [2], 743 nM (active); in assay [3], 118 nM (active); in assay [4], 296 nM (active); in [5], 1320 nM (active); in [6], 418 nM (active). For the same molecule, the Potency in assay [7] was 833 nM (active); in assay [8] it was 1320 nM (active); in assay [9], 2640 nM (active); in [20], 935 nM (active); in assay [19] it was 372 nM (active); in [10], 2350 nM (active). The Potency in assay [14] is 2090 nM (active); in [16], 1180 nM (active); in [17], 1660 nM (active); in assay [18] it was 1480 nM (active).

In the case of `CNC(=O)c1ccc(Nc2cc(Nc3ccccc3S(=O)(=O)C(C)C)c3cc[nH]c3n2)nc1`, the Potency in assay [1] was 1320 nM (active); in assay [2], 1480 nM (active); in assay [3], 118 nM (active); in assay [4], 833 nM (active); in [5], 1180 nM (active); in [6], 3320 nM (active). For the same molecule, the Potency in assay [8] is 16600 nM (active); in assay [9] it was 4180 nM (active); in assay [20], 590 nM (active); in [19], 2090 nM (active); in [10], 16600 nM (active); in assay [11], 1180 nM (active). In addition, the figures for the Potency in [12], in [16] and in [17] were 935 nM (active), 10500 nM (active) and 935 nM (active), respectively.

`COc1cc(CCc2cc(NC(=O)c3ccc(N4C[C@@H](C)N[C@@H](C)C4)cc3)n[nH]2)cc(OC)c1`: the Potency in [1] was 20900 nM (active); in [2], 18700 nM (active); in assay [3], 2350 nM (active); in assay [4], 9350 nM (active); in assay [5], 14800 nM (active); in [6], 2350 nM (active). For the same molecule, the Potency in assay [7] is 9350 nM (active); in [9] it was 11800 nM (active); in assay [20] it was 16600 nM (active); in [10], 11800 nM (active); in [11], 16600 nM (active); in [12], 4690 nM (active). Moreover, the Potency in assay [15] is 16600 nM (active); in assay [16] it was 18700 nM (active); in assay [17], 10500 nM (active).

As to `CN[C@H]1[C@@H](O)[C@@H]2O[C@@H]3O[C@H](C)CC(=O)[C@]3(O)O[C@@H]2[C@@H](NC)[C@H]1O`, the Potency in assay [1] is 743 nM (active); in [2] it was 372 nM (active); in assay [3], 469 nM (active); in [4], 8330 nM (active); in assay [5] it was 5260 nM (active); in [6], 662 nM (active). Moreover, the Potency is 105 nM (active) in assay [8]; 2640 nM (active) in assay [9]; 74.3 nM (active) in assay [20]; 332 nM (active) in assay [19]; 9350 nM (active) in assay [10]; 833 nM (active) in [11]. Moreover, the Potency in [14] was 1660 nM (active); in assay [16], 11800 nM (active); in [17], 935 nM (active); in assay [18], 8330 nM (active).

Take `C#C[C@]1(O)CC[C@@H]2[C@@H]3CCC4=CC(=O)CC[C@@H]4[C@H]3CC[C@@]21CC`: the Potency entry in assay [1], in [2], in assay [3], in assay [4], in [5] and in assay [6] was “inactive” in each case. For the same molecule, the Potency result in assay [7], in assay [9], in [11], in [14], in assay [17] and in assay [18] was “inactive” in each case. The Potency was 1480 nM (active) in assay [10], 9350 nM (active) in assay [15] and 23500 nM (active) in assay [16].
